In assay [1] the target is Aryl hydrocarbon receptor (Homo sapiens) (UniProt P35869). In words: ATG_Ahr_CIS: Attagene CIS-FACTORIAL HepG2 Assay for human Aryl Hydrocarbon Receptor (Ahr) (AID 2282930). The following applies: HepG2 AhR cis-factorial reporter transcription; actives raise or lower the signal. In outline:
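Values derive from bidirectional fitting against DMSO negative control. Underlying signal: cis-element reporter mRNA in transiently transfected HepG2, harvested 24 h post-dose and measured by RT-PCR plus capillary electrophoresis.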

A short description of assay [2]: ATG_BRE_CIS: Attagene CIS-FACTORIAL HepG2 Assay for human Bone Morphogenetic Protein (BMP) Response Element (BRE) (AID 2282933). To be noted: HepG2 BMP response element reporter, Attagene transcription factor profiling; actives raise or lower the signal. An outline of the steps: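 A HepG2 multiplex reporter system measured inducible reporter mRNA 24 h post-dosing. Detection: RT-PCR, 6-FAM primer extension, HpaI digestion, capillary electrophoresis. Activity fitted bidirectionally relative to DMSO.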

Assay [3] in a line: ATG_M_61_CIS: Attagene CIS-FACTORIAL HepG2 Assay for M61 Transcription Factor (Internal Marker) (AID 2282937). The following applies: HepG2 Attagene CIS-FACTORIAL M61 internal marker reporter; actives raise or lower the signal. In outline: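 Fluorescence from labelled cDNA fragments, separated by capillary electrophoresis, quantifies reporter induction. HepG2 cells bearing transiently transfected cis-promoter MRTUs were incubated with test chemical for 24 h; DMSO defined baseline for gain/loss fitting.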

Assay [4] in a line: ATG_EGR_CIS: Attagene CIS-FACTORIAL HepG2 Assay for human Early Growth Response 1 (EGR1) (AID 2282938). The following applies: HepG2 Attagene CIS-FACTORIAL EGR reporter mRNA; actives raise or lower the signal. In outline:
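Cell-based multiplex transcription assay: HepG2 carrying transfected cis-element reporter units, 24 h chemical treatment. Fluorescence from capillary electrophoresis of RT-PCR products gives mRNA levels; fitting is bidirectional relative to DMSO.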

Assay [5] is described as follows: ATG_M_06_CIS: Attagene CIS-FACTORIAL HepG2 Assay for M06 Transcription Factor (Internal Marker) (AID 2282950). To be noted: HepG2 Attagene CIS-FACTORIAL M06 internal marker reporter; actives raise or lower the signal. An outline of the steps:
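Cells (HepG2, transiently carrying cis-driven reporter units) receive chemical for 24 h before RNA isolation. Reporter cDNA is PCR-amplified, FAM-labelled by primer extension, HpaI-digested and sized on a capillary analyser.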

In assay [6] the target is Hypoxia-inducible factor 1-alpha (Homo sapiens) (UniProt Q16665). In words: ATG_HIF1a_CIS: Attagene CIS-FACTORIAL HepG2 Assay for human Hypoxia Inducible Factor 1 (HIF1A) (AID 2282951). The following applies: HepG2 Attagene cis-factorial HIF1a reporter transcription; actives raise or lower the signal. An outline of the steps: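 In this multiplexed cell assay, HepG2 cells bearing transfected cis reporters are dosed for 24 h and reporter mRNA is read by RT-PCR plus capillary electrophoresis; signal increases and decreases are both scored against DMSO.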

Assay [7] is described as follows: ATG_MRE_CIS: Attagene CIS-FACTORIAL HepG2 Assay for human Metal Responsive Element (MRE) (AID 2282954). To be noted: HepG2 MRE cis-reporter transcription, Attagene multiplex; actives raise or lower the signal. In outline:
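Cells were transfected with cis-promoter reporter transcription units, then dosed for 24 h. RNA was reverse-transcribed, amplified, fluorescently labelled and resolved by capillary electrophoresis, and activity was fitted in both directions relative to DMSO.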

A short description of assay [8]: ATG_TGFb_CIS: Attagene CIS-FACTORIAL HepG2 Assay for human Transforming Growth Factor (TGF) (AID 2282967). To be noted: HepG2 Attagene CIS TGFb reporter, mRNA transcription; actives raise or lower the signal. An outline of the steps:
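Liver HepG2 line, cis-factorial reporter panel, 24 h dosing. Quantitation: RT-PCR products labeled with 6-FAM, cut with HpaI, resolved by capillary electrophoresis; DMSO-referenced bidirectional analysis.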

The nature of assay [9]: ATG_VDRE_CIS: Attagene CIS-FACTORIAL HepG2 Assay for human Vitamin D Receptor Element (VDRE) (AID 2282968). To be noted: HepG2 VDRE cis-reporter transcription, actives raise or lower the signal. In outline: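 Steps: transfect HepG2 with multiple reporter transcription units; dose chemicals 24 h; isolate RNA; RT-PCR; label with 6-FAM primer extension; HpaI digest; capillary electrophoresis. Curves fitted both directions against DMSO.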

Assay [10] deals with Transcriptional activator Myb (Homo sapiens) (UniProt P10242). Nature of the assay: ATG_Myb_CIS: Attagene CIS-FACTORIAL HepG2 Assay for human Myeloblastosis (Myb) Proto-Oncogene Transcription Factor (AID 2282986). The following applies: HepG2 Attagene CIS-FACTORIAL Myb reporter transcription; actives raise or lower the signal. In outline:
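Fluorescence signals from capillary electrophoresis of RT-PCR-amplified reporter cDNA give the read-out. Cells: HepG2 transfected with multiple cis-regulated reporter units. Exposure lasts 24 hours; DMSO defines baseline for gain or loss of signal.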

For assay [11], the target named is Nuclear respiratory factor 1 (Homo sapiens) (UniProt Q16656). Nature of the assay: ATG_NRF1_CIS: Attagene CIS-FACTORIAL HepG2 Assay for human Nuclear Respiratory Factor 1 (NRF1) Orphan Gene (AID 2282987). The following applies: HepG2 NRF1 cis-element reporter, Attagene multiplex; actives raise or lower the signal. An outline of the steps:
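Transcriptional reporter readout, one component of a 52-endpoint multiplexed HepG2 panel. Exposure 24 h; mRNA detected via RT-PCR and fluorescent capillary electrophoresis; fitting in both directions against DMSO.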

The nature of assay [12]: ATG_NFI_CIS: Attagene CIS-FACTORIAL HepG2 Assay for human Nuclear Factor I (NFI) (AID 2282989). To be noted: HepG2 cis-regulatory reporter, NFI response element transcription; actives raise or lower the signal. In outline:
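Transfected HepG2 liver cells, exposed 24 h, supplied total RNA for oligo(dT) reverse transcription and reporter-specific PCR. Labelled, HpaI-cut fragments were sized by capillary electrophoresis; DMSO set the baseline for bidirectional fitting.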

The target of assay [13] is Myc proto-oncogene protein (Homo sapiens) (UniProt P01106). Nature of the assay: ATG_Myc_CIS: Attagene CIS-FACTORIAL HepG2 Assay for human Myelocytomatosis (Myc) Proto-Oncogene Transcription Factor (AID 2282990). The following applies: HepG2, Attagene cis-reporter transcription factor activity; actives raise or lower the signal. An outline of the steps: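 Multiplexed cis-reporter transcription in HepG2 cells after 24 h chemical treatment. Reporter mRNA measured by RT-PCR and capillary electrophoresis fluorescence; activity fitted bidirectionally against DMSO control.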

Assay [14] can be described thus: ATG_NRF2_ARE_CIS: Attagene CIS-FACTORIAL HepG2 Assay for human Nuclear Factor Erythroid 2 Related Factor 2 (NFR2) response to Antioxidant Response Elements (ARE) (AID 2282992). To be noted: HepG2 Attagene ARE/NRF2 reporter, transcription factor activity; actives raise or lower the signal. In outline:
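Fluorescence intensity of reporter-specific cDNA fragments, separated by capillary electrophoresis, reflects mRNA induction in transfected HepG2 cells at 24 h. Activity is fitted bidirectionally, DMSO serving as baseline.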

The nature of assay [15]: ATG_Oct_MLP_CIS: Attagene CIS-FACTORIAL HepG2 Assay for human Octamer-Binding Transcription Factor (Oct) (AID 2282993). To be noted: HepG2 Attagene cis-factorial Oct reporter, mRNA; actives raise or lower the signal. An outline of the steps: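 Using HepG2 cells bearing transfected cis-reporter constructs, mRNA induction was read after 24 h by fluorescent RT-PCR and capillary electrophoresis, with DMSO defining baseline for gain- or loss-of-signal fits.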

Assay [16] deals with Cellular tumor antigen p53 (Homo sapiens) (UniProt P04637). In words: ATG_p53_CIS: Attagene CIS-FACTORIAL HepG2 Assay for human p53 Transcription Factor (AID 2282994). The following applies: HepG2 p53 cis-element reporter, Attagene mRNA; actives raise or lower the signal. An outline of the steps:
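Transiently transfected HepG2 (multiple cis reporter transcription units); exposure 24 h; reporter RNA via RT-PCR, 6-FAM extension, 2 h HpaI digest at 37 C, CE detection; DMSO baseline.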

Assay [17] deals with Nuclear receptor subfamily 1 group I member 2 (Homo sapiens) (UniProt O75469). In words: ATG_PXR_TRANS: Attagene TRANS-FACTORIAL HepG2 Assay for human Pregnane X Receptor (PXR) (AID 2283008; active = hit-call score of the fitted dose curve at least 0.9, where 1 is the maximum). An outline of the steps:
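Transient HepG2 transfectants carrying multiplexed reporter transcription units; PXR activity read through a Gal4 chimera. 24 h exposure. RT-PCR/CE fluorescence; upward curve fit referenced to DMSO.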

Assay [18] can be described thus: ATG_XTT_Cytotoxicity: Cytotoxicity Assessment in the Attagene TRANS-FACTORIAL HepG2 Assay (AID 2283584; active = hit-call score of the fitted dose curve at least 0.9, where 1 is the maximum;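 as to AC50: cells exposed to compound for 24 h before reading; active means loss of viability signal versus DMSO baseline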). An outline of the steps:
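Viability endpoint from XTT after 24 h chemical exposure of reporter-transfected human HepG2 liver cells; signal loss fitted relative to DMSO negative control.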

Assay [19] is described as follows: ATG_GRE_CIS: Attagene CIS-FACTORIAL HepG2 Assay for human Glucocorticoid Response Elements (GRE) (AID 2282947). To be noted: HepG2 GRE cis-reporter, Attagene multiplex mRNA; actives raise or lower the signal. An outline of the steps: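 Cells (HepG2) bearing transfected cis-promoter reporter transcription units were treated with chemical for 24 hours. Reporter mRNA was measured via RT-PCR with capillary electrophoresis, and activity was fitted in both directions relative to DMSO.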

A short description of assay [20]: ATG_NF_kB_CIS: Attagene CIS-FACTORIAL HepG2 Assay for human Nuclear Factor Kappa B (NF-kB) (AID 2282991). To be noted: HepG2 Attagene cis-factorial NF-kB reporter mRNA; actives raise or lower the signal. An outline of the steps: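 HepG2, transient multi-reporter transfection, cis promoter elements (endogenous TFs). 24 h exposure. Total RNA → RT → PCR → 6-FAM label → HpaI → CE. Gain/loss vs DMSO.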

Results filed as inconclusive are left out. Activity calls are given as the source filed them. The calls were made as follows, unless noted: active = hit-call score of the fitted dose curve at least 0.9, where 1 is the maximum; inactive = score below 0.9.

Nuclear receptor subfamily 1 group I member 2 (Homo sapiens), sequence (O75469 whole entry, looked up, the tested form may be a part): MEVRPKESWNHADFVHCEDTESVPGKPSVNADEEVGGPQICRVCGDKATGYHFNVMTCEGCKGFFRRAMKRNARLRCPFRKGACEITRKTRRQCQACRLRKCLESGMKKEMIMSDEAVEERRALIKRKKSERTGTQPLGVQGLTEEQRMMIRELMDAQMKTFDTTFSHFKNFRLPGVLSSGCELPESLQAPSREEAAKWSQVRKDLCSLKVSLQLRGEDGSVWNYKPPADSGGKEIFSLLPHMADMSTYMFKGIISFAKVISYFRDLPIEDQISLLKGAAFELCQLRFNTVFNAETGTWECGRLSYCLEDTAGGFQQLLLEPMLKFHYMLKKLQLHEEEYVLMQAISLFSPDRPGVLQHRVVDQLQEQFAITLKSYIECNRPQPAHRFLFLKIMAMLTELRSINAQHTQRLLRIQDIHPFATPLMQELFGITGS
Aryl hydrocarbon receptor (Homo sapiens), sequence (P35869 whole entry, looked up): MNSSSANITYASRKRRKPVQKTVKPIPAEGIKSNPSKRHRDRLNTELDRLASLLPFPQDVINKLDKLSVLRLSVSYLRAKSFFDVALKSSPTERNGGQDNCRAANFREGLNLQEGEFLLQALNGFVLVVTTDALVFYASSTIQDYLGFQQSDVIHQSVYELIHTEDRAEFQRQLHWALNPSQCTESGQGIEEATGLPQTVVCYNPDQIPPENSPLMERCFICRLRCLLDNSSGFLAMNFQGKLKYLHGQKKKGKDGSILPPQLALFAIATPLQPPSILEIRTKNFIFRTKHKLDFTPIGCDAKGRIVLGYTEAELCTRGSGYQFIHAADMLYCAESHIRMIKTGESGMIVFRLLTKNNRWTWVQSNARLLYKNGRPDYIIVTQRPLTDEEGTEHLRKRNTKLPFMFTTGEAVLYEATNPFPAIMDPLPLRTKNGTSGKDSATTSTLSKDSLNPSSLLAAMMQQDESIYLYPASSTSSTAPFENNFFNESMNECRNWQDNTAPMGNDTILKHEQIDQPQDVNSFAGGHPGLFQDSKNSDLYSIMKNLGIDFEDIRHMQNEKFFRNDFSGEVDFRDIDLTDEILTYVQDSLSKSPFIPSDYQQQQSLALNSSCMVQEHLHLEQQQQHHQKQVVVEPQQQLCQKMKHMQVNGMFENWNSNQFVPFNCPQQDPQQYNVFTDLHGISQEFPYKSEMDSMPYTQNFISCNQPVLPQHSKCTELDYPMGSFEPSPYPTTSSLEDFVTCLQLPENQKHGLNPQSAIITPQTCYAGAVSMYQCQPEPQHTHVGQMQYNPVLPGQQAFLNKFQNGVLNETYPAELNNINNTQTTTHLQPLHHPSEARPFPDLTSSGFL
Nuclear respiratory factor 1 (Homo sapiens), sequence (Q16656 whole entry, looked up): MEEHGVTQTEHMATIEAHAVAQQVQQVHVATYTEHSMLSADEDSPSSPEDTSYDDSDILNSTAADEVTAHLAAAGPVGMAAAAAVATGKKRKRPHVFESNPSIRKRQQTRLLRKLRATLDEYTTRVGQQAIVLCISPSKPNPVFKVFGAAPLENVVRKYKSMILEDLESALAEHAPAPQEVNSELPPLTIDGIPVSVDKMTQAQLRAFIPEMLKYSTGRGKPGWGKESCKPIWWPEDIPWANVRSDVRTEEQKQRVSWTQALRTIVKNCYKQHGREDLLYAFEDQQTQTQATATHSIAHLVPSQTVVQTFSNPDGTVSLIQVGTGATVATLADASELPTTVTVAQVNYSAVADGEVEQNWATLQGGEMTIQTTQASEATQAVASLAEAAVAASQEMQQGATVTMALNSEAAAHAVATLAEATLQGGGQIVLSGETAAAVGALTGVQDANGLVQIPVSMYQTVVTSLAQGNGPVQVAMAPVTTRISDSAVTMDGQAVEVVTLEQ
Myc proto-oncogene protein (Homo sapiens), sequence (P01106 whole entry, looked up): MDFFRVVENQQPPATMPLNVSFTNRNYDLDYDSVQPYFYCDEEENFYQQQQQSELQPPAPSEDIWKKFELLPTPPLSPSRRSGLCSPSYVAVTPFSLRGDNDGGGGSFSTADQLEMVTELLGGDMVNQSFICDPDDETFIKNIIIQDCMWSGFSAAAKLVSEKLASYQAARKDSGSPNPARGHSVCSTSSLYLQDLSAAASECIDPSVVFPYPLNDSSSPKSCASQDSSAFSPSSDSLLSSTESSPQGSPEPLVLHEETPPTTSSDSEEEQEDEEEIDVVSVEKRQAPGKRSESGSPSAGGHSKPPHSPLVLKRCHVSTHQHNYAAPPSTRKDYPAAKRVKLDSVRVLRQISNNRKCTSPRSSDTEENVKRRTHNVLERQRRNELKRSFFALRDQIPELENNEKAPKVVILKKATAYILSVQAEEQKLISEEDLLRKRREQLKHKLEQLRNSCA
Hypoxia-inducible factor 1-alpha (Homo sapiens), sequence (Q16665 whole entry, looked up): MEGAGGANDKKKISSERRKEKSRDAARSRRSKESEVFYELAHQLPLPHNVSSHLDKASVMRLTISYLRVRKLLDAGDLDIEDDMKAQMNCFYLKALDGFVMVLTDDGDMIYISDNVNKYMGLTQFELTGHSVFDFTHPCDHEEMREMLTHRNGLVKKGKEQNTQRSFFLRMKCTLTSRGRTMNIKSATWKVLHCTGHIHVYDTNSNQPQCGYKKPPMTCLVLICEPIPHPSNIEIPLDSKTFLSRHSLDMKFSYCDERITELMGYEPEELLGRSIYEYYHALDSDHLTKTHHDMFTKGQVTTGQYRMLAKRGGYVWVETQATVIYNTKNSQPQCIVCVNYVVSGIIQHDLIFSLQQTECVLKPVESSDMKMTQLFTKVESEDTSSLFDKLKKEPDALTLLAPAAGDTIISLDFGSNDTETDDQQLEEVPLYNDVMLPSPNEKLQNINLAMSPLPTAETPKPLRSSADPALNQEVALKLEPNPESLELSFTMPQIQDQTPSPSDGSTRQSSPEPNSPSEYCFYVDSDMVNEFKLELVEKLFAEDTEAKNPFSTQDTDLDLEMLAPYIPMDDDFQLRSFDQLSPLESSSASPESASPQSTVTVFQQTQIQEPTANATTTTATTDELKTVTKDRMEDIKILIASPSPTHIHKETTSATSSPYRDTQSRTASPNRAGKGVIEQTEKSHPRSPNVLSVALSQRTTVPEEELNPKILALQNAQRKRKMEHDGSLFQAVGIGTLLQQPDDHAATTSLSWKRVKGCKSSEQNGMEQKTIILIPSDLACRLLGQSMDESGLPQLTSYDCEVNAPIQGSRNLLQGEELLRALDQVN
Cellular tumor antigen p53 (Homo sapiens), sequence (P04637 whole entry, looked up): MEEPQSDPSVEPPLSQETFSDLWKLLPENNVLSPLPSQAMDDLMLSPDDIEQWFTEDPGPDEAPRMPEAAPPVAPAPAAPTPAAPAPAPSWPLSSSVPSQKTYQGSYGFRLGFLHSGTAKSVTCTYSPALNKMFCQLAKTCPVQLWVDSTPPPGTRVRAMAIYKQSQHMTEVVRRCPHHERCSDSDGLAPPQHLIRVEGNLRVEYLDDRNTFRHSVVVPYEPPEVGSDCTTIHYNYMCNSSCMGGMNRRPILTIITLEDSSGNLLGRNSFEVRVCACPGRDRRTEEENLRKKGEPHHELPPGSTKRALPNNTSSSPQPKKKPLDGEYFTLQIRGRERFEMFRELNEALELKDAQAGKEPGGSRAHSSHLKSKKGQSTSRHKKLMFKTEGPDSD
Transcriptional activator Myb (Homo sapiens), sequence (P10242 whole entry, looked up): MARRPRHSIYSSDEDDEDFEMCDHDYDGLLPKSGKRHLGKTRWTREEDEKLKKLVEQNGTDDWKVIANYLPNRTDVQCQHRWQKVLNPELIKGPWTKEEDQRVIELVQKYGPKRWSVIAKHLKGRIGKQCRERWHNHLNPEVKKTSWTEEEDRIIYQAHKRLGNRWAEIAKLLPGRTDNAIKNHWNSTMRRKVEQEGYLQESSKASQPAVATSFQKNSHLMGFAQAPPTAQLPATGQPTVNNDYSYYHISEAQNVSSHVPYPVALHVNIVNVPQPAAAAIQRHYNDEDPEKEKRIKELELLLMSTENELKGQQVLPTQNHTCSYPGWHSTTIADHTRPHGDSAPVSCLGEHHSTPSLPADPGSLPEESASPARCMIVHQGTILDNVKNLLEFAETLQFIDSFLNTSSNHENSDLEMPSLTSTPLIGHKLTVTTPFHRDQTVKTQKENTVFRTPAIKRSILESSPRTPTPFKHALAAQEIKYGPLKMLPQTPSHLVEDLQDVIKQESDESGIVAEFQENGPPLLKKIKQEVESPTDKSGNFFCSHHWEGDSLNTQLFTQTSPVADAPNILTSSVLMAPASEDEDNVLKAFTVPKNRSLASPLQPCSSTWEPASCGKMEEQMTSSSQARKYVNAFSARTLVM

As for `Nc1ccc([N+](=O)[O-])cc1N`, the AC50 (as a rule, the concentration giving half of the maximal activity seen) in assay [1] is 24.7 µM (active); in assay [14], 7.53 µM (active). For the same compound, the result in assay [2], in [3], in assay [4], in [5], in assay [6] and in assay [7] was inactive. The outcome in assay [8], in [9], in assay [10], in assay [11], in [12] and in [13] was inactive. Besides, the compound was classed as inactive in assay [15], in assay [16], in [17] and in [18].
With `Oc1ccc(C2(c3ccc(O)cc3)c3ccccc3-c3ccccc32)cc1`, the outcome in assay [1], in [2], in assay [3], in assay [19], in assay [5] and in [8] was inactive. Further, the result in assay [10], in assay [13], in [20] and in [14] was inactive. The AC50 in assay [4] was 14 µM (active); in [6] it was 11.1 µM (active); in [7], 13.1 µM (active); in assay [9] it was 5 µM (active); in assay [12], 17.6 µM (active); in assay [15], 9.82 µM (active). Moreover, the figures for the concentration at half-maximal activity (AC50) in assay [16], in assay [17] and in assay [18] were 17.2 µM (active), 384 nM (active) and 34.9 µM (active), respectively.
Regarding `O=c1[nH]c(Cl)c(Cl)cc1Cl`, the values for the AC50 in [1], in [6] and in assay [14] were 13.8 µM (active), 59.5 µM (active) and 76.3 µM (active), respectively. The call in assay [3], in assay [5], in assay [7], in [8], in assay [9] and in [10] was inactive. The compound was called inactive in assay [11], in assay [12], in [13], in assay [15], in [16] and in assay [17]. In addition, the call in [18] was inactive.
For `CN1C[C@H](C(=O)N[C@]2(C)O[C@@]3(O)[C@@H]4CCCN4C(=O)[C@H](Cc4ccccc4)N3C2=O)C=C2c3cccc4[nH]cc(c34)C[C@H]21`, the result in [1], in assay [2], in assay [3], in assay [4], in assay [19] and in [6] was inactive. The outcome in [8], in assay [10], in assay [11], in assay [13], in [20] and in assay [15] was inactive. Also, the result in [16] and in assay [18] was inactive. Further, the AC50 is 0.966 µM (active) in assay [9], 27 µM (active) in assay [14] and 534 nM (active) in assay [17].
As to `O=P(O)(Oc1ccccc1)Oc1ccccc1`, the call in assay [1], in assay [2], in [3], in assay [4], in assay [19] and in assay [5] was inactive. The result in assay [6], in assay [7], in assay [8], in [9], in [10] and in [11] was inactive. For the same compound, the compound was called inactive in assay [13], in [20], in [14], in [15], in [16] and in assay [17]. Further, the compound was called inactive in assay [18].

Source of the values: PubChem BioAssay (EPA / NIEHS).
